Laboratory results published in PubChem BioAssay (NCATS).
Records with an inconclusive call do not appear. Calls of active or inactive are those of the source. Unless noted, calls come from the whole dose curve; as a rule, active = well fitted curve in the direction sought with a large enough effect; inconclusive = small, poorly fitted or top-dose-only effect, or another doubt; inactive = no such curve, though single readings can be large; an effect the other way counts as inactive or inconclusive.

Columns and labels:
[1] = Primary qHTS for inhibitors of nuclear receptor binding SET domain protein 2 (NSD2) in an isogenic RCH-ACV NSD2 p.E1099K mutant (9B) (AID 1645876); note: potency is the fitted concentration of half-maximal effect; nearly all actives have a fitted effect of over 70% in size
[2] = Primary qHTS for inhibitors of nuclear receptor binding SET domain protein 2 (NSD2) in an RCH-ACV wild type WT cells (2C) (AID 1645877); note: potency is the fitted concentration of half-maximal effect; nearly all actives have a fitted effect of over 70% in size
[3] = target: Glutathione peroxidase 1 (Homo sapiens) (UniProt P07203); experiment: Primary qHTS Assay for Inhibitors of Recombinant Selenoprotein Glutathione Peroxidase 1 (GPX1) (AID 1845191); note: nearly all actives have a fitted effect of over 65% in size
Outline: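 GR-coupled assay: compounds preincubated 30 min at room temperature with GPX1, then reaction started with CHP; final 10 nM GPX1, 1 mM GSH, 0.5 mM CHP, 0.5 mM NADPH, 100 nM GR, 0.01% BSA, pH 7.5 Tris buffer. NADPH fluorescence (340/450 nm) read at 0 and 15 min.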

[4] = target: Phospholipid hydroperoxide glutathione peroxidase GPX4 (Homo sapiens) (UniProt P36969); experiment: Primary qHTS Assay for Inhibitors of Recombinant Selenoprotein Glutathione Peroxidase 4 (GPX4) (AID 1845192); note: series mostly up to about 50 µM; % is set by controls: 0 for no effect and ±100 for the full control effect; nearly all actives have a fitted effect of over 65% in size
Outline: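 GR-coupled assay: recombinant GPX4 preincubated 30 min with compound at room temperature; final 200 nM GPX4, 1 mM GSH, 0.5 mM cumene hydroperoxide, 0.5 mM NADPH, 100 nM GR, 0.01% BSA, pH 7.5 Tris. NADPH fluorescence (340/450 nm) read at 0 and 15 min.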

[5] = qHTS drug screen for cell cycle checkpoint inhibitors in PARPi-resistant BRCA-mutant ovarian cancer cell lines. (AID 1963452; calls by dose curve); settings: PEO1/OlaR viability, CellTiter-Glo luminescence, 96 h, stronger effect = lower value
Outline: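 PEO1, PEO4 and PEO1/OlaR ovarian cancer cells, 600 per well, exposed 96 h at 37C to a dilution series. Viability read by CellTiter-Glo luminescence, normalized to DMSO and empty wells; activity summarized as Z-AUC.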

[6] = NCATS anti-infectives library activity on HEK293 viability as a counter-qHTS vs the C. elegans viability qHTS (AID 1745854);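 note: HEK293 cells exposed to compounds for 24 hr before the viability read; % is set by controls: 0 for no effect and ±100 for the full control effect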
Outline: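 Cytotoxicity in human HEK293 cells is measured by ATP-dependent CellTiter-Glo luminescence following a 24 hr incubation with titrated library compounds at 37C. Top final concentration is 41.7 uM.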

[7] = measured here: PEO1 parental Z-AUC

Chain of Phospholipid hydroperoxide glutathione peroxidase GPX4 (Homo sapiens) (P36969 whole entry, looked up): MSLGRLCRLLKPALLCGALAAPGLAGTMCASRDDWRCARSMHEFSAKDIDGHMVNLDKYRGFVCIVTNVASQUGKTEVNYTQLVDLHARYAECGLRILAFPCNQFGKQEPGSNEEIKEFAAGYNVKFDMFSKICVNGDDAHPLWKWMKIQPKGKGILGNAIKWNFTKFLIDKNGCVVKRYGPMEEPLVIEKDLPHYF
Chain of Glutathione peroxidase 1 (Homo sapiens) (P07203 whole entry, looked up): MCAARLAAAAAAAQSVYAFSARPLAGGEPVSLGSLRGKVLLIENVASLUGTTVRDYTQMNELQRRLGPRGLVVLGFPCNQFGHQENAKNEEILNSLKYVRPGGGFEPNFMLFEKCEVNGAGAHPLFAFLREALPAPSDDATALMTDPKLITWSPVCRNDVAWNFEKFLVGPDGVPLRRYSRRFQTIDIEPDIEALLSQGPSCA

| Compound | Potency [1] | Potency [2] | Potency [3] | Potency [4] | Z-AUC [5] | Z-AUC [5, 7] | Z-AUC ([5]; measured here: PEO4 Z-AUC) | outcome [6] |
| --- | --- | --- | --- | --- | --- | --- | --- | --- |
| N#Cc1cccnc1N1CCN(C(=O)c2cccc(Cc3n[nH]c(=O)c4ccccc34)c2)CC1 | 0.0332 µM (active) | 0.0209 µM (active) | inactive | inactive | -1.35 (inactive) | -2.79 | -1.63 |  |
| O=C(CCCCCCNC(=O)c1cnc(N(c2ccccc2)c2ccccc2Cl)nc1)NO | 2.63 µM (active) | 2.09 µM (active) | inactive | inactive |  |  |  | inactive |
| O=C(NO)C1(CS(=O)(=O)c2ccc(Oc3ccc(Cl)cc3)cc2)CCOCC1 | 16.6 µM (active) | 16.6 µM (active) | inactive | inactive | 1.18 (inactive) | 0.196 | 0.465 |  |
| COc1cc(OC)cc(N2CCN(C(=O)Nc3nc4cc(F)ccc4nc3OC)CC2)c1 | 20.9 µM (active) | 26.3 µM (active) | inactive | inactive | -0.785 (inactive) | -0.317 | 0.136 |  |
